Consider 97 compounds from PubChem BioAssay AID1778 (Sanford-Burnham Center for Chemical Genomics, 2009).

The structures appear in SMILES notation. About 260 (0.09%) of roughly 290,000 compounds were called active. The full list was thinned out, with actives kept by preference. Results with a measured potency or affinity are listed apart. Values without a mark were called inactive. No stated cut-off is given here; in the data, active means inhibition above about 50%; inactive means the rest.

The target in this experiment is Kappa-type opioid receptor (Homo sapiens) (UniProt P41145). Briefly: KOR antagonists, beta-arrestin recruitment, cell-based, luminescence, uHTS (AID 1778). As to conditions: antagonist mode, stronger effect = higher value; at 10 µM unless noted.
Chain of Kappa-type opioid receptor (Homo sapiens) (P41145 whole entry, looked up): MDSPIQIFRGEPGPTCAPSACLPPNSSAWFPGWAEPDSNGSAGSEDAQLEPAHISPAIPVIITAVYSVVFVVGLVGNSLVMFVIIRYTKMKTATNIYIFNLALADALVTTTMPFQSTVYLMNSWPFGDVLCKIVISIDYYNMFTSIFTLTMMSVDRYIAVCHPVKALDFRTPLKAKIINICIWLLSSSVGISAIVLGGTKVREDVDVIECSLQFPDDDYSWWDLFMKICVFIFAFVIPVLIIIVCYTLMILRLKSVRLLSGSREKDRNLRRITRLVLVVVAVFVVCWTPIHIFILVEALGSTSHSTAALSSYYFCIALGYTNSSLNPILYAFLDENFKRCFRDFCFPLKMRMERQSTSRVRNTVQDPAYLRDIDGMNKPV
Broadly, the inhibition is the drop in the measured response relative to a control, in per cent. With `Cc1ccc(C)c(NC(=S)NC(NC(=O)OCc2ccccc2)C(Cl)(Cl)Cl)c1` (configuration not stated), the inhibition was -2%. For `CC(NCCC(c1ccccc1)c1ccccc1)c1ccccc1` (configuration not stated), the inhibition is -18.9%. The result for `O=C(Nc1nnc(C2=COCCO2)o1)c1ccc(Cc2ccccc2)cc1` reads -22.6% [at 20 µM]; that for `C=CCNCC(=O)Nc1ccccc1SCC(=O)Nc1ccsc1C(=O)OC`, -29% [at 20 µM]; that for `Cc1ccc(C(=O)N/C(=C\c2ccc(F)cc2)C(=O)NCCCn2ccnc2)cc1`, 21.6%.

Consider `O=C(NCCN1CCOCC1)C(=O)NCc1ccc2c(c1)OCO2`, for which the inhibition is -60.9% [at 20 µM]. The result for `Cc1ccc(NC(=O)c2cc(N3C(=O)C=CC3=O)ccc2N2CCOCC2)cc1Cl` reads -45.3%; that for `Cc1cc([N+](=O)[O-])nn1CC(=O)NCCc1c[nH]c2ccccc12`, 4.9%. The result for `CC1CCN(CC(=O)Nc2ccccc2Sc2ccccc2)CC1` reads -8%; that for `O=C(NCc1ccco1)C(c1cccs1)N(Cc1ccccc1)C(=O)Cn1nnc2ccccc21` (configuration not stated), 9.5%; that for `Cc1ccc(-c2csc(N3C(=N)SCC3=O)n2)cc1`, 26.9%. Next, `O=C(NCCc1ccccn1)c1ccc(OC(F)F)cc1`: 19.2%. Regarding `O=C(CN(C(=O)CCC(=O)Nc1nccs1)c1ccc2c(c1)OCO2)NCc1ccc(F)cc1`, the inhibition was -0.7%. Next, `Cn1c(CNC(=O)c2ccccc2F)nnc1SCC(=O)NCc1ccccc1`: -10.1%. The result for `CC(NC(=O)Cn1cc(C(F)(F)F)ccc1=O)c1ccc(F)cc1` (configuration not stated) reads -19.7%; that for `O=C(NC1CC2CCCC(C1)N2Cc1ccc(F)cc1)c1ccc(F)cc1` (configuration not stated), 13.6% [at 20 µM]; that for `COc1ccc(C(=O)/C=C/C(=O)N(Cc2ccccc2)C(C(=O)NC2CCCCC2)c2ccncc2)c(O)c1` (configuration not stated), 9.1%. The result for `Cc1ccccc1N(C(=O)c1snc(C(N)=O)c1N)C(C(=O)NCc1ccccc1)c1ccc(O)cc1` (configuration not stated) reads -9.4%; that for `CCSc1nc2c(cnn2-c2ccc(C)cc2)c(=O)[nH]1`, -21.4%. Turning to `Oc1[nH]c2ccccc2c1C=Nc1ccc2c(c1)OCO2`, the inhibition is -33.1%. Next, `COc1ccc(CNC(=O)c2ccc(CN3CCOCC3)cc2)cc1`: -18.5%; `O=C(O)c1nnn(-c2cc(C(F)(F)F)cc(C(F)(F)F)c2)c1-c1ccccc1`: 7.9%; `O=C(c1ccccc1)c1ccc(Sc2ccc([N+](=O)[O-])cc2)cc1`: 10.8%. Next, `Cc1cc(OCC(=O)Nc2ccc(S(=O)(=O)N3CCN(C)CC3)cc2)ccc1Br`: 3.2%.

In the case of `COC(=O)C1=C(C(=O)OC)[C@@H]2N(C)c3ccc(OC)cc3[C@@]23C[C@@H](C(=O)OC)N(C(=O)c2cccs2)C3=N1`, the inhibition was -29.4% [at 20 µM]. With `O=C(Nc1ccccc1Oc1ccsc1C(=O)O)c1ccccc1`, the inhibition was 11%. Next, `CC1=NN(c2ccccc2)C(=O)/C1=C\C=C\c1ccccc1`: -34.7%; `O=[N+]([O-])c1cc(Cl)c2cccnc2c1O`: 1.5% [at 20 µM]; `O=C1COc2ccc(C(=O)CSc3nnc(NCc4ccccc4)s3)cc2N1`: 21.4%. The result for `CC(=O)Nc1ccc(S(=O)(=O)NCCC(=O)OCc2ccc([N+](=O)[O-])cc2)cc1` reads 16.8%; that for `COCCOC(=O)c1[nH]c2c(c1C)C(=O)CC(c1ccc(OC)c(OC)c1)C2` (configuration not stated), -5.3%; that for `C/C(=N\Nc1nc2ccccc2[nH]1)c1ccc(Cl)s1`, 20.9%. Regarding `Cn1c(CNC(=O)c2ccco2)nnc1SCC(=O)c1ccccc1`, the inhibition was 0.9%. Next, `O=C(OCC(=O)c1ccc(Cl)s1)c1ccccn1`: 34%. The result for `CCOc1ccc2nc(N3C(=O)/C(=C/c4ccccc4)NC3=S)sc2c1` reads 13.6%; that for `Cc1ccc(C(=O)Nc2nnc(-c3ccco3)o2)cc1`, 14.7%. The result for `CCCCC(C(=O)OCC)C(N)Cc1ccc(F)cc1` (configuration not stated) reads 65.2% (active); that for `CCc1nn(CC(=O)NCCCN(C)Cc2ccccc2)c(=O)c2cc3sc(C)cc3n12`, 1.9%.

`O=C(CNCCc1ccc(F)cc1)Nc1cc(F)ccc1F`: the inhibition was -1.9%. The result for `CC(C)(C)C1CCc2c(sc(NC(=O)c3cccs3)c2C(N)=O)C1` (configuration not stated) reads -55.5%. Next, `CCOC(=O)N1CCN(c2cc(NCCC(=O)O)c3c4c(onc24)-c2ccccc2C3=O)CC1`: -32.6%; `COCCn1c(=N)c(S(=O)(=O)c2ccc(F)cc2)cc2c(=O)n3cccc(C)c3nc21`: -2.3%; `COC(=O)C1=CN(C2CC2)C=C(C(=O)OC)C1c1ccc(C(F)(F)F)cc1`: -9.8% [at 20 µM].

For `O=C(NCCc1nnc2ccc(N3CCCCCC3)nn12)c1ccccc1`, the inhibition is -2.6%. The result for `Cc1ccc(N=Nc2cc(C)ccc2O)c(C)c1` reads 19.5%; that for `COc1ccc(Cn2c(=O)c3[nH]cnc3n(-c3ccccc3C)c2=O)cc1`, -13.7%. The result for `CSc1ccc(NC(=O)NCCCN2CCC(Cc3ccccc3)CC2)cc1` reads -20.9%. For the compound `CCS(=O)(=O)c1ccc(N=Nc2ccc(O)c3ncccc23)c(OC)c1`, the inhibition is 14%. Next, `C=CCOC(=O)C(=O)/C=C/c1ccc2c(c1)Cc1ccccc1-2`: -23.3%. On to `O=C(Nc1nnc(SCc2ccc(F)cc2)s1)c1cccnc1Cl`, for which the inhibition was 13%. Turning to `Cc1ccc(-c2nnc(SCC(N)=O)n2C)cc1`, the inhibition is -13.4% [at 20 µM]. Next, `O=C(C(Sc1ccccc1)c1ccc(Br)cc1)N1CCOCC1` (configuration not stated): 20.5%; `Cc1cccc(-n2c(SCc3ccc(C#N)cc3)nnc2-c2c[nH]c3ccccc23)c1`: 6.1%. As for `CCN(CC(=O)Nc1ccccc1C(F)(F)F)C(=O)CCc1nc2ccccc2c(=O)[nH]1`, the inhibition is -11.6%.

Consider `Oc1[nH]c2ccc(Br)cc2c1N=NC(=S)N1CCOCC1`, for which the inhibition was 49.6%.

As for `COc1ccc(C(=O)/C=C/C(=O)N(Cc2ccc(F)cc2)C(C(=O)NC2CCCCC2)c2ccncc2)c(O)c1` (configuration not stated), the inhibition was 6.8%.

For the compound `O=S(=O)(Nc1cccc2ccccc12)c1ccccc1`, the inhibition is -10.6%. Next, `Cc1[nH][nH]c(=O)c1C(c1c(C)[nH][nH]c1=O)c1cn(Cc2ccccc2Cl)c2ccccc12`: -4%; `CCC(=O)Nc1ccc(NC(=O)c2cccc3ccccc23)cc1`: -36.8% [at 20 µM]; `Oc1ccc(N=Nc2nc(-c3ccccc3)c(-c3ccccc3)[nH]2)cc1`: 32.4%. The result for `COc1ccccc1N1CCN(C(=O)c2cnn3cccnc23)CC1` reads 24.4%; that for `Cc1nc(NC(=O)CSC2=NCCS2)sc1C(=O)N(C)C`, -22.6%.

In the case of `Cc1cc(C)nc(-n2nc(C)cc2Nc2ccccc2)n1`, the inhibition is -25%. Take `CCN(CC)CC#Cc1ccc(C)cc1`: the inhibition is -6.4%. The result for `CN(Cc1cnn(-c2ccccc2)c1)C(=O)C1CCC(=O)N(C2CC2)C1` (configuration not stated) reads 9.1%; that for `CCn1c(O)c(N=NC(=S)NCC2CCCO2)c2ccccc21` (configuration not stated), 60.6% (active); that for `O=C(Nc1cccc(F)c1)N1CC=C(n2c(=O)[nH]c3ccccc32)CC1`, 46.2%. The result for `CCCOCn1cc(F)c(=O)[nH]c1=O` reads 20.7%; that for `CC(Oc1ccccc1)C(=O)Nc1nnc(S(=O)(=O)Nc2ccccc2)s1` (configuration not stated), -37.1% [at 20 µM]; that for `C/C(=N\NC(=O)c1ccc2c(c1)OCO2)c1cccnc1`, 14.6%. The result for `Cc1ccc(-c2ccc(C(=O)O)c(C)n2)cc1` reads 21%; that for `COc1ccc(C)cc1NC(=O)CN(c1ccc(F)cc1)S(C)(=O)=O`, -4.9%.

Consider `CCC1CCCCN1CCCNC(=O)c1csc2c1CCCCC2` (configuration not stated), for which the inhibition was -8.9%.

As to `Cc1ccc(S(=O)(=O)Nc2cccc3ncccc23)cc1`, the inhibition was 14.1%.

For `CCCCN(CCCNC(=O)C1CCN(S(=O)(=O)N2CCOCC2)CC1)Cc1ccccc1`, the inhibition was 28.7%. Next, `CCN(c1ccccc1)S(=O)(=O)c1ccc(NC(=O)c2nc(S(C)(=O)=O)ncc2Cl)cc1`: 38.4%; `COc1ccc(CNC2CCCc3ccccc32)cc1OC` (configuration not stated): -0.9%.

For the compound `COc1ccc(C(=O)N/N=C/c2ccccn2)cc1OC`, the inhibition is -42.3%. Take `CCCCN1C(=O)C2(OCCCO2)c2cccc(C)c21`: the inhibition was -40.4% [at 20 µM]. Next, `O=Cc1s/c(=N\S(=O)(=O)c2ccccc2)n(CCCCl)c1Cl`: -16.2%; `COc1c(F)c(F)c(C(=O)O)c(Nc2ccccc2)c1F`: 4.7%. The result for `O=C(Nc1nc2ccc(S(=O)(=O)N3CCCC3)cc2s1)c1ccccn1` reads -85.6%; that for `COc1ccc(CS(=O)(=O)/C(Cl)=C(/Cl)C(=O)Nc2ccc(OC)nc2)cc1`, 40.1%. The result for `COc1cc(/C=C2\SC(=S)N(NC(=O)c3ccc(O)cc3)C2=O)ccc1O` reads 47.2%; that for `N#CCC(=O)NNC(=S)NC(=O)C(c1ccccc1)c1ccccc1`, -32.2% [at 20 µM]; that for `Cc1nc(Nc2nc3ccccc3o2)nc2c1CCC2`, 21.7%. As to `O=C(Nc1nc(-c2ccccn2)cs1)c1cc(Cl)ccc1[N+](=O)[O-]`, the inhibition is 86.8% (active). Next, `O=[N+]([O-])c1ccc(Nc2ccccc2O)c2nonc12`: 10.2% [at 20 µM]. Next, `C/C(=N\NC(=O)c1cc2ccccc2cc1O)c1cccs1`: 1.2%. In the case of `O=C(c1cccs1)N(C(=O)c1cccs1)c1ccc(Br)cn1`, the inhibition is -21.5%. With `COCCN=c1scc(-c2ccccc2)n1/N=C/c1c[nH]c2ccccc12`, the inhibition was 38.5%. The result for `CC(C)c1nc2sc3c(c2c(=O)n1N)CC(C)(C)OC3` reads 13%; that for `COc1ccc(C(=O)CSc2ncn[nH]2)cc1OC`, 16.2%; that for `C#CCOCCOCCOCCNc1nc(N2CCN(C(=O)[C@H](Cc3ccc(O)cc3)n3cc([C@@H](N)CC(C)C)nn3)CC2)nc(N2CCN(C(=O)[C@H](Cc3cc4ccccc4[nH]3)n3cc([C@@H](N)CC(C)C)nn3)CC2)n1`, 10.8%. The result for `O=S(=O)(O)c1cccc2c(N=Nc3ccc(O)c4ncccc34)cccc12` reads -7.2%.

In the case of `COc1cc(C(=O)N/N=C(\C)c2ccccn2)cc(OC)c1OC`, the inhibition was -6.4%. As to `COC(=O)CSc1nc2sc3c(c2c(=O)n1-c1ccc(OC)cc1)CCN(C)C3`, the inhibition is -14.3%.
